Screening results as filed in PubChem.
HT1080NT lethal: kills 2HG-producing HT-1080-NT fibrosarcoma cells | HT-1080-NT fibrosarcoma viability, CellTiter-Glo ATP luminescence, 48 h | Potency, µM (highest dose often 46.1 µM), for inactives: at the highest dose activity, negative = less viability, usual class: cytotoxic | 360,000 compounds, 1.6% hits | AID 686970;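 also: NT is the 2HG producing partner of a matched IDH1 knockdown line; 0% = DMSO-treated cells and -100% = media-only wells without cells; nearly all actives have a fitted effect of over 55% in size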
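Compounds were tested in concentration-response format on HT-1080-NT cells for 48 hours at 37 degrees C. Cell viability came from CellTiter-Glo luminescence; curves were classified by r2, response magnitude and activity.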
KB-V1 cytotox: KB-V1 MDR subline cytotoxicity; Potency, µM (highest dose often 46.1 µM), hits mostly cytotoxic; 400,000 compounds, 3.4% hits; AID 1347076; KB-V1 MDR cells viability, CellTiter-Glo, 72 h; also: % is scaled to controls: 0 for no effect and ±100 for the full control effect; nearly all actives have a fitted effect of over 60% in size
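KB-V1, DMEM (no phenol red) + 10% FBS; cpd pin-transferred, titration series; 72 h, 37 degrees C; CellTiter-Glo, luminescence. Data normalized, curve-fit.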
S2 tox: cell viability loss in ATXN counter-screen | S2 cells (HEK-293 line with an ATXN2-luciferase reporter) viability, CellTiter-Fluor protease fluorescence, 24 h | Potency, µM (series often up to 56.7 µM), usual class: cytotoxic | 400,000 compounds, 0.49% hits; also: nearly all actives have a fitted effect of over 40% in size
KB-3-1 cytotox: KB-3-1 parental cell cytotoxicity | KB-3-1 viability, CellTiter-Glo ATP luminescence, 72 h | Potency, µM (doses to about 46.1 µM), usual class: cytotoxic | 400,000 compounds, 1.4% hits; also: % is scaled to controls: 0 for no effect and ±100 for the full control effect; nearly all actives have a fitted effect of over 60% in size
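Multi-concentration cytotoxicity screen in KB-3-1 cells grown in DMEM lacking phenol red with 10% FBS. After 72 h at 37 °C with compound, ATP-dependent luminescence was recorded.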
HT1080 IDH1KD tx: kills HT-1080 cells with IDH1 knockdown. HT-1080 IDH1 knockdown viability, ATP luminescence, 48 h. Potency, µM (top dose mostly 46.1 µM), for inactives: top-dose activity, negative = toxicity, actives largely listed as cytotoxic. 360,000 compounds, 2% hits. AID 686971;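 also: 0% = DMSO wells and -100% = cell-free medium wells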
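% activity derives from luminescence (CellTiter-Glo), normalised to DMSO and no-cell wells. HT-1080-IDH1KD cells, 750/well, had 48 h compound exposure at 37 °C.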
ATXN2 expr inh: ATXN2 expression inhibition | AID 1745845 | HEK-293 ATXN2-luciferase reporter, luminescence, 24 h | 360,000 compounds, 0.72% hits | Potency, µM (series often up to 57 µM), without a hit: at the top dose activity change, negative = inhibition, hits mostly inhibitors; also: % is scaled to controls: 0 for no effect and ±100 for the full control effect; nearly all actives have a fitted effect of over 55% in size
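ATXN2-luciferase reporter cells (luciferase flanked by upstream and downstream ATXN2 gene portions) were treated 24 h at 37 °C with compounds at up to 57 uM. SteadyGlo luminescence gave expression; GF-AFC fluorescence gave viability.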
* = called active by the depositor; i = inactive; ? = inconclusive; / = no result given; ! = a repeat was not active. The list is not random: actives were taken first. Their share in the collection is about 6.2%. Calls follow the shape of the dose curve; as a rule, active = well fitted curve in the direction sought with a large enough effect; inconclusive = small, poorly fitted or top-dose-only effect, or another doubt; inactive = no such curve, though single readings can be large; an effect the other way counts as inactive or inconclusive. Potency is read from the fitted curve at half-maximal effect.

SMILES	HT1080NT lethal	KB-V1 cytotox	S2 tox	KB-3-1 cytotox	HT1080 IDH1KD tx	ATXN2 expr inh
COc1ccccc1S(=O)(=O)Cc1ccc(C(=O)N2CCN(c3cc(Cl)ccc3C)CC2)o1	/	18µM*	i	?	/	-7%
COc1ccc(C[C@H](N)C(=O)N[C@H]2[C@@H](O)[C@H](n3cnc4c(N(C)C)ncnc43)O[C@@H]2CO)cc1	4%	i	0.71µM*	0.41µM*	11%	0.4µM*
O=Cc1cc2ccccc2nc1SCc1ccc(Cl)c(Cl)c1	4.1µM*	5.8µM*	i	4.6µM*	5.8µM*	-5%
CCOc1cc(CNCCSc2nnnn2-c2ccccc2)ccc1OC	/	i	?	i	/	-19%
C=C1c2cc(C)ccc2NC(=O)N1c1ccc(C)cc1	0%	i	i	i	-2%	6%
Cc1ccc(S(=O)(=O)NC2=C(N3CCN(Cc4ccccc4)CC3)C(=O)c3ccccc3C2=O)cc1	-11%	i	i	i	-9%	4%
CCCCOC(=O)c1cc(=O)[nH]c2ccccc12	9%	5.8µM*	i	i	-3%	14%
c1ccc(-c2nc(C3CCCCC3)no2)cc1	13%	i	i	i	13%	33%
CCOC(=O)c1ccc(Nc2nc(C)cc(C)n2)cc1	16%	i	i	i	-3%	15%
Clc1ccc(CSc2cnnc3ccccc23)cc1Cl	-12%	i	i	i	-13%	7%
COc1ccc(C(=O)Cn2c(C(=O)/C=C/c3ccccc3)nc3ccccc32)cc1	?	?	?	?	?	22µM*
Cc1nc(NCCN2CCOCC2)c2nnn(Cc3c(F)cccc3Cl)c2n1	3%	18µM*	i	i	-2%	-11%
CN(C)c1ccc(/C=C/c2nc3ccccc3s2)cc1	?	13µM*!	/	16µM*!	?	?
COC1=C(c2ccccc2)C(=O)c2ccccc2C1=O	-13%	?	/	i	26µM*	?
CCOC(=O)c1cnc(SCCc2ccccc2)nc1N	10%	23µM*	i	i	1%	79%
CC1=NN(C(N)=S)C(=O)C1N=Nc1c(C)cc(C)cc1C (centres undefined)	11%	?	?	4.6µM*	3%	23%
Cc1nc(NC(=O)c2ccccc2)sc1Cc1ccc2c(c1)OCO2	?	?	i	?	?	53%
COc1ccc(S(=O)(=O)N2CCCN(CC(=O)Nc3ccccc3F)CC2)cc1	15%	9.2µM*	i	i	-5%	-9%
Cc1cc(Cl)ccc1NC(=O)c1cc2ccccn2n1	/	i	i	i	/	32%
COc1ccccc1CN1CCOc2ccc(CN3CCC(Oc4cccnc4)CC3)cc2C1	/	/	i	/	/	/
C[C@H](CO)N1C[C@H](C)[C@@H](CN(C)CC2CC2)Oc2c(NC(=O)Cc3ccccc3)cccc2C1=O	26µM*	?	?	6.5µM*	?	-15%
CCOCCCNC(=O)C(c1ccccc1)N(Cc1ccc2c(c1)OCO2)C(=O)c1ccc(NC(C)=O)cc1 (centres undefined)	/	?	i	i	/	8%
COc1ccc(C(=O)c2ccc(OC)c(OC)c2)cc1OC	0%	i	?	i	-7%	-8%
COc1ccc(CC(=O)NCCc2sc(-c3cccc(F)c3)nc2C)cc1	/	i	i	i	/	-22%
Cc1cccc(NCc2nc3ccccc3n2Cc2ccccc2)c1	-19%	?	i	i	?	11%
SMILES	HT1080NT lethal	KB-V1 cytotox	S2 tox	KB-3-1 cytotox	HT1080 IDH1KD tx	ATXN2 expr inh
CCOC(=O)c1c(C)c(-c2ccccc2)n(CC(=O)NCc2cccc(OC)c2)c1C	/	i	i	i	/	3%
O=C(Nc1ccc(Cl)cc1F)c1cc(S(=O)(=O)NC2CCCCCC2)ccc1F	/	i	/	i	/	/
CCc1ccc(S(=O)(=O)Nc2ccc3oc(C)c(C(=O)OCCOC)c3c2)cc1	/	i	?	i	/	-5%
CCOC(=O)c1cc(S(=O)(=O)Nc2cc(F)ccc2C)[nH]n1	/	i	i	i	/	3%
COc1ccc(C2=NN(C)C(=NCc3ccccc3)SC2)cc1	-11%	23µM*	i	?	0%	6%
CCc1cccc2c(C(=O)COC(=O)c3ccccc3)c[nH]c12	0%	?	i	i	-1%	63%
Cc1c(-c2ccccc2)[nH]n2c(=O)c3c(nc12)CCCC3	9%	21µM*	?	i	-2%	103%
Cc1nc2c3ccccc3nc(SCC(=O)c3ccc(Cl)cc3)n2n1	10%	10µM*	i	i	19%	-17%
COc1cc(OC)c(OC)cc1CN1CCc2nc(N3CCN(c4ccccc4F)CC3)ncc2C1	/	?	i	?	/	-22%
Cc1cccc(NC(=O)CN2C(=O)c3cccnc3Oc3ccc(Cl)cc32)c1C	/	i	/	i	/	/
CCOC(=O)c1sc(NC(=O)c2ccc(OC(C)=O)cc2)nc1C	-26%	10µM*	i	?	29µM*	38%
CC(=O)Nc1ccc(S(=O)(=O)Nc2cc(C)on2)cc1	/	/	i	/	/	15%
